# Experimental data reported in ChEMBL document CHEMBL2218924, “A broad activity screen in support of a chemogenomic map for kinase signalling research and drug discovery” (Biochem J, 2013).
# What was measured:
# [1] = biological target: T1, Tyrosine-protein kinase ZAP-70 (Homo sapiens) (UniProt P43403); conditions: at 10 µM
# T1 sequence (whole entry): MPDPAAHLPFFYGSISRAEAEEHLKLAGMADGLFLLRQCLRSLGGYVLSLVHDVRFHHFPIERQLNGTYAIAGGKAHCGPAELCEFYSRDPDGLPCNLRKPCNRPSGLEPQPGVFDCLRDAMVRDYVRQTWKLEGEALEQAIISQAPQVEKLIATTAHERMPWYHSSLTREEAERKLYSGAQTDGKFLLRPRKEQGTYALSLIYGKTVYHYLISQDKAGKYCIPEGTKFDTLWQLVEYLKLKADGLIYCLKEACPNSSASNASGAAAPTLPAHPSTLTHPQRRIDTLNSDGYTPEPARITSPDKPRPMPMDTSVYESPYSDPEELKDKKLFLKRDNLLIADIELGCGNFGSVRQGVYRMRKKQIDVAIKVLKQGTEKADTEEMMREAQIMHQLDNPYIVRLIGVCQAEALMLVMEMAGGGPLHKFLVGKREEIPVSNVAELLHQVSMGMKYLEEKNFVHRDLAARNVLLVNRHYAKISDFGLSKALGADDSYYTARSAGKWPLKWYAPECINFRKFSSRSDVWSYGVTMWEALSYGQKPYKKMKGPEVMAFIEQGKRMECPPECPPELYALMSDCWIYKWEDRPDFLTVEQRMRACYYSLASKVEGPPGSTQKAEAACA
# [2] = biological target: T2, Serine/threonine-protein kinase ULK2 (Homo sapiens) (UniProt Q8IYT8); conditions: at 1 µM
# T2 sequence (whole entry): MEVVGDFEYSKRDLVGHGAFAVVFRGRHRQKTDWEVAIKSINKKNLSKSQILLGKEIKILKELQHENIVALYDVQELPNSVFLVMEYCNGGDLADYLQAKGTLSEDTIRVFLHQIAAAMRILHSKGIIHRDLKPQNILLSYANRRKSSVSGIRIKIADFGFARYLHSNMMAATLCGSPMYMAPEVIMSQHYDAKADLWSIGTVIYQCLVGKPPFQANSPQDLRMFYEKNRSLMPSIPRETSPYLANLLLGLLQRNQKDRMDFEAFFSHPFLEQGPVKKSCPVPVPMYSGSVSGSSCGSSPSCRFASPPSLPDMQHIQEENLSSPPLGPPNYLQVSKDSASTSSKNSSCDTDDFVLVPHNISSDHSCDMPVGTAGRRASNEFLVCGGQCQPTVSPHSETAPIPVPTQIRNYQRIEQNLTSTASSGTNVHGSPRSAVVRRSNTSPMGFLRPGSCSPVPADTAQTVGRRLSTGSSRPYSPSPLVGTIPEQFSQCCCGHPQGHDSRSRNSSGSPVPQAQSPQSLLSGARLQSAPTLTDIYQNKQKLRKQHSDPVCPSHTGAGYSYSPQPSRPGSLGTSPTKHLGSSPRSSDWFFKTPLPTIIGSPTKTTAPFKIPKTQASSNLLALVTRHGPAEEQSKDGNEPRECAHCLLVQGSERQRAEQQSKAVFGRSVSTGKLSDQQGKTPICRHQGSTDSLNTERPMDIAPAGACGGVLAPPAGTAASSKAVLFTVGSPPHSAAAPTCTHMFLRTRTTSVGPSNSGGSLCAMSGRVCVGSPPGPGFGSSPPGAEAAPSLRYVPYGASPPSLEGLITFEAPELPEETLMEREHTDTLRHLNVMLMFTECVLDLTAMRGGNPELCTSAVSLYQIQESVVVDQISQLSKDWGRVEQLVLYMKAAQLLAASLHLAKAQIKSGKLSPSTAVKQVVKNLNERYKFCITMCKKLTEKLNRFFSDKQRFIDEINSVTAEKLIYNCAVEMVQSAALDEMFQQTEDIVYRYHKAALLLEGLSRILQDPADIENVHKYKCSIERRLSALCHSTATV
# [3] = biological target: T2, Serine/threonine-protein kinase ULK2 (Homo sapiens); conditions: at 10 µM
# [4] = biological target: T3, Serine/threonine-protein kinase ULK3 (Homo sapiens) (UniProt Q6PHR2); conditions: at 1 µM
# T3 sequence (whole entry): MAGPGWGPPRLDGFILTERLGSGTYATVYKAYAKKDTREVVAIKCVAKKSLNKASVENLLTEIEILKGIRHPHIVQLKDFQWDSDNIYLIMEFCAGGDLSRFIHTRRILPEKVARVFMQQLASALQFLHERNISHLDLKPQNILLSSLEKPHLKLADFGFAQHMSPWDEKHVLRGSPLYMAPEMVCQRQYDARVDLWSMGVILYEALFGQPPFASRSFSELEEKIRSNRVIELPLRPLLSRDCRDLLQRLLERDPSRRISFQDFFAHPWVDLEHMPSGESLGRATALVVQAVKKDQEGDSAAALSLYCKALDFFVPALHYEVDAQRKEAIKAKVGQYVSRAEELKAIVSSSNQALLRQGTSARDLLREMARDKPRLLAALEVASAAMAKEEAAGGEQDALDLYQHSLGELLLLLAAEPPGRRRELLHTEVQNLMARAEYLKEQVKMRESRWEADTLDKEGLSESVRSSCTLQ
# [5] = biological target: T3, Serine/threonine-protein kinase ULK3 (Homo sapiens); conditions: at 10 µM
# [6] = biological target: Serine/threonine-protein kinase VRK2 (Homo sapiens) (UniProt Q86Y07); conditions: at 1 µM
# Sequence of Serine/threonine-protein kinase VRK2 (Homo sapiens) (Q86Y07 whole entry): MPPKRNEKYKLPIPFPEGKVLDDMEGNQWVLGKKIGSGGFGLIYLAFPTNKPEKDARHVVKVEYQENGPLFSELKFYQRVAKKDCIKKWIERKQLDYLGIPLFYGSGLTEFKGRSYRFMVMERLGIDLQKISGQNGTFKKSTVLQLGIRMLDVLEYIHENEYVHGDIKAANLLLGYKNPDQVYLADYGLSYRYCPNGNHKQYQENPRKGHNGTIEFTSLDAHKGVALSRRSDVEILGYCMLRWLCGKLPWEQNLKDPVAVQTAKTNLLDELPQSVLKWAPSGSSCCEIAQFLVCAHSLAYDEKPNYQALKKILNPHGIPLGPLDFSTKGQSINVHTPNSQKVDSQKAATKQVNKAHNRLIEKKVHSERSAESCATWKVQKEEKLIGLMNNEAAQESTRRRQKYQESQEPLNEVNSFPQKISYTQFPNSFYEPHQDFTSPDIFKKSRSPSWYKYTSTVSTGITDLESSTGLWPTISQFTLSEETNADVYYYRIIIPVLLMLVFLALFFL
# [7] = biological target: Serine/threonine-protein kinase VRK2 (Homo sapiens) (UniProt Q86Y07); conditions: at 10 µM
# [8] = biological target: Serine/threonine-protein kinase WNK2 (Homo sapiens) (UniProt Q9Y3S1); conditions: at 1 µM
# Sequence of Serine/threonine-protein kinase WNK2 (Homo sapiens) (Q9Y3S1 whole entry): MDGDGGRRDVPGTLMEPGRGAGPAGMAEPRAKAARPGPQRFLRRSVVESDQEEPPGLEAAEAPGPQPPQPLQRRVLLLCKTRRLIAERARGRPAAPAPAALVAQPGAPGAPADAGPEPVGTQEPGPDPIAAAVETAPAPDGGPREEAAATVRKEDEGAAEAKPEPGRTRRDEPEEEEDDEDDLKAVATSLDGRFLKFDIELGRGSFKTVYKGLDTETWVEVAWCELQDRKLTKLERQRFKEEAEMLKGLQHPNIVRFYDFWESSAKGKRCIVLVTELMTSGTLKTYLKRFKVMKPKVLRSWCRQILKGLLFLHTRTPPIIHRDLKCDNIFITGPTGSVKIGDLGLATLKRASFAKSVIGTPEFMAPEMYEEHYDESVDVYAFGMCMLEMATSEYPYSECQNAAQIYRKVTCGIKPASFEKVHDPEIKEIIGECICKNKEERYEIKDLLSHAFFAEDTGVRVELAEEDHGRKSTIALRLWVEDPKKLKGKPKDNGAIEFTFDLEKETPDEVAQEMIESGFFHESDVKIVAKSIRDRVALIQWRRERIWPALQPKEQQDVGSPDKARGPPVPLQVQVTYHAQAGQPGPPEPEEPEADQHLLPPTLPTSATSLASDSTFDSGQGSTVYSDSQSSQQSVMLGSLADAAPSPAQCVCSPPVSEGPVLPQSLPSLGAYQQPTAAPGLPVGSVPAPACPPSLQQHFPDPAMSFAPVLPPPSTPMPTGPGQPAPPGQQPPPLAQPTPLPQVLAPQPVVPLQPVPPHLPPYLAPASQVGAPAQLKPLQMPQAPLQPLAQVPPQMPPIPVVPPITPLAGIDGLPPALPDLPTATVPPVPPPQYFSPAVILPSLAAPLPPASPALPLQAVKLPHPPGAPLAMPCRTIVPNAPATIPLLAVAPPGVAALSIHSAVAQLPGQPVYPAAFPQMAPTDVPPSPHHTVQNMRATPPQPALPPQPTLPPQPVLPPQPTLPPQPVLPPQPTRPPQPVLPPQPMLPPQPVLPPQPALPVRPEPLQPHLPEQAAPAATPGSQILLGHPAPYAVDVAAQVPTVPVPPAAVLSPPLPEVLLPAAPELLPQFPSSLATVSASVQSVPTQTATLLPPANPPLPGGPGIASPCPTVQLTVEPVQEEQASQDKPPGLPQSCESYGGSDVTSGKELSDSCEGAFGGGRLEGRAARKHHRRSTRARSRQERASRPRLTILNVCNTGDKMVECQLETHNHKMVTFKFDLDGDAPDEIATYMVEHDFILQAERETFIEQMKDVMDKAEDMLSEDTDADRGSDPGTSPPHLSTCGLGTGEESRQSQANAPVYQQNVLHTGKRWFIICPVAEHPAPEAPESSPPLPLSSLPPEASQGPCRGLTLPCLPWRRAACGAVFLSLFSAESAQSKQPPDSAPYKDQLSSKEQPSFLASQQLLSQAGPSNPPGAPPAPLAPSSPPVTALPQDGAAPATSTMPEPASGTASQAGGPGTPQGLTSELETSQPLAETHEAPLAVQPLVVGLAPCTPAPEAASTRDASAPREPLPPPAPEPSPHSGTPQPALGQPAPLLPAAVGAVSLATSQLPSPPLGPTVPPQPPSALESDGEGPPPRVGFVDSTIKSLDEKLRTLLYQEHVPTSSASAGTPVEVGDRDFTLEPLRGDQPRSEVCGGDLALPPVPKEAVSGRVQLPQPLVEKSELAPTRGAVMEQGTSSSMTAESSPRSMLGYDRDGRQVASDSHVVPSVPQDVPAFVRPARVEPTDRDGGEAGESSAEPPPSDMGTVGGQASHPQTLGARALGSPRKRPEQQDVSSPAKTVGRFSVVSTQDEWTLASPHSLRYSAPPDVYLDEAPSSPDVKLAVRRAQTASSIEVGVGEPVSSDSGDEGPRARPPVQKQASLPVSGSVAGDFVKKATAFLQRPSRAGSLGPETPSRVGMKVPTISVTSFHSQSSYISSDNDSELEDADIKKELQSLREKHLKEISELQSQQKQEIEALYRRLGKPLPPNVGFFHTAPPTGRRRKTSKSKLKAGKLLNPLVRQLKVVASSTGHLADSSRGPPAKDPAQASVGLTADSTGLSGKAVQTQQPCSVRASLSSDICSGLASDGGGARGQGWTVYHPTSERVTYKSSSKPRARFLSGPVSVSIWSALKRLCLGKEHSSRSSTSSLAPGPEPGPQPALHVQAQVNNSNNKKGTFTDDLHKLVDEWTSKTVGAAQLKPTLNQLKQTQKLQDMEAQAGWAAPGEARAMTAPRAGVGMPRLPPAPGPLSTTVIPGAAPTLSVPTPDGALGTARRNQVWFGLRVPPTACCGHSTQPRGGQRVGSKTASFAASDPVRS
# [9] = biological target: Serine/threonine-protein kinase WNK2 (Homo sapiens) (UniProt Q9Y3S1); conditions: at 10 µM
# [10] = biological target: Serine/threonine-protein kinase WNK3 (Homo sapiens) (UniProt Q9BYP7); conditions: at 1 µM
# [11] = biological target: Serine/threonine-protein kinase WNK3 (Homo sapiens) (UniProt Q9BYP7); conditions: at 10 µM
# [12] = biological target: Tyrosine-protein kinase Yes (Homo sapiens) (UniProt P07947); conditions: at 1 µM
# [13] = biological target: Tyrosine-protein kinase Yes (Homo sapiens) (UniProt P07947); conditions: at 10 µM
# [14] = biological target: T1, Tyrosine-protein kinase ZAP-70 (Homo sapiens); conditions: at 1 µM
# [15] = biological target: Death-associated protein kinase 3 (Homo sapiens) (UniProt O43293); conditions: at 1 µM
# Sequence of Death-associated protein kinase 3 (Homo sapiens) (O43293 whole entry, looked up): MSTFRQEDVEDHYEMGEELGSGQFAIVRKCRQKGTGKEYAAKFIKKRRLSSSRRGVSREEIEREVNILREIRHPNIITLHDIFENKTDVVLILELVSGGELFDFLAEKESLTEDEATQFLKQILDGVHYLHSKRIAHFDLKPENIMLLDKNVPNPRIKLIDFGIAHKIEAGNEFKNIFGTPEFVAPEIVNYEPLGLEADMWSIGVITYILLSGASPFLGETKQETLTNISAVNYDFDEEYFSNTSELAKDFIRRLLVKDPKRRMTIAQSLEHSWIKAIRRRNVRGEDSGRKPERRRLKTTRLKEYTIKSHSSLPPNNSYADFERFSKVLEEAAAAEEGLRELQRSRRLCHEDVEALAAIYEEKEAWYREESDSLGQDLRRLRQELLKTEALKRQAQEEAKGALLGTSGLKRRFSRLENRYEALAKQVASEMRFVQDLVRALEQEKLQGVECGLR
# [16] = biological target: Death-associated protein kinase 3 (Homo sapiens) (UniProt O43293); conditions: at 10 µM
# [17] = biological target: RAF proto-oncogene serine/threonine-protein kinase (Homo sapiens) (UniProt P04049); conditions: at 1 µM
# Sequence of RAF proto-oncogene serine/threonine-protein kinase (Homo sapiens) (P04049 whole entry): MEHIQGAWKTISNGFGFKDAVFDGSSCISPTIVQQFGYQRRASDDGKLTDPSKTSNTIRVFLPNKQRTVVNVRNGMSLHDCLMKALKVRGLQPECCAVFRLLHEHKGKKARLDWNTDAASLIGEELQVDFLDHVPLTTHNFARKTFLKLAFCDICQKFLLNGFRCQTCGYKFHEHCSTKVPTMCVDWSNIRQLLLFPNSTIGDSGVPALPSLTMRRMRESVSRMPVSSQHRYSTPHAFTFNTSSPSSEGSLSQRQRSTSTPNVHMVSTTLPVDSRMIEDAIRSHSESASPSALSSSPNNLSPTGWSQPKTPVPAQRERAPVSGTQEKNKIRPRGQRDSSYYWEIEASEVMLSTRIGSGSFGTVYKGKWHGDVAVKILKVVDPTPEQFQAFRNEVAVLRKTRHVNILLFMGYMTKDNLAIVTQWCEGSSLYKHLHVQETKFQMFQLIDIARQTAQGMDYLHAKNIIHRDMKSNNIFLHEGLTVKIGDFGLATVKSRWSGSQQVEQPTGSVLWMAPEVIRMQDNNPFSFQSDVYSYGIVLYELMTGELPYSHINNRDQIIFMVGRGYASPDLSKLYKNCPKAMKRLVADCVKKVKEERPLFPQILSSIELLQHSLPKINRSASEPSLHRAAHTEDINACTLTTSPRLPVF
# [18] = biological target: RAF proto-oncogene serine/threonine-protein kinase (Homo sapiens) (UniProt P04049); conditions: at 10 µM
# [19] = biological target: Mast/stem cell growth factor receptor Kit (Homo sapiens) (UniProt P10721); conditions: at 1 µM
# Sequence of Mast/stem cell growth factor receptor Kit (Homo sapiens) (P10721 whole entry): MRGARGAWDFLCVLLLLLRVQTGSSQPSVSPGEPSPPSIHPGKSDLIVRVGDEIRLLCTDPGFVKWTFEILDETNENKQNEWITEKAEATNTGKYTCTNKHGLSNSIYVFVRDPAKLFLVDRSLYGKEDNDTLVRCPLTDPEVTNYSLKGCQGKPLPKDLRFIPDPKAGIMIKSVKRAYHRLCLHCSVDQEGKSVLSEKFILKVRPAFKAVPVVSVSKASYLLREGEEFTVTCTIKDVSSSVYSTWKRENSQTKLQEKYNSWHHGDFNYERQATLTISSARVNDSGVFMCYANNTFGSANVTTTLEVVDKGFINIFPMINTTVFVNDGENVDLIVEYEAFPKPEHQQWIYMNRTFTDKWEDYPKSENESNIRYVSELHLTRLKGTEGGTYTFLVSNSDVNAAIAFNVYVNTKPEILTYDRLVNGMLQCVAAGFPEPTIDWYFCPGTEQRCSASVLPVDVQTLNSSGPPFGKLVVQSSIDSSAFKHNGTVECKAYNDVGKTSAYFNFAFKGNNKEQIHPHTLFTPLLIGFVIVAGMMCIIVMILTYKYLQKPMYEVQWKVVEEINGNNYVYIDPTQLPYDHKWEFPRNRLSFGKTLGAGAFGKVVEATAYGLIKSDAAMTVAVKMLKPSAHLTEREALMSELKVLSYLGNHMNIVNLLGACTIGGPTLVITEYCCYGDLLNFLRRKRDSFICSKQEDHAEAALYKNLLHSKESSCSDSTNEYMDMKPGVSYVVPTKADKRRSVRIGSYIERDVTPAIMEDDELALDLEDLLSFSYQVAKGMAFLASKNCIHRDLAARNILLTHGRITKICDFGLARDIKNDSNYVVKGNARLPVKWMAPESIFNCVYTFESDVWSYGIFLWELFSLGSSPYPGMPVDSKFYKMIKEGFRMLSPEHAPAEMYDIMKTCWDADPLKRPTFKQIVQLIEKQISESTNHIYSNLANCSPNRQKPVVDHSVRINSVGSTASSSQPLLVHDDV
# [20] = biological target: Mast/stem cell growth factor receptor Kit (Homo sapiens) (UniProt P10721); conditions: at 10 µM
compound,measurement,setting,value
CCN(CC)CCNC(=O)c1c(C)[nH]c(/C=C2\C(=O)Nc3ccc(Cl)cc32)c1C,residual activity,[1],77%
CO[C@H]1C[C@@H]2CC[C@@H](C)[C@@](O)(O2)C(=O)C(=O)N2CCCC[C@H]2C(=O)O[C@H]([C@H](C)C[C@@H]2CC[C@@H](O)[C@H](OC)C2)CC(=O)[C@H](C)/C=C(\C)[C@@H](O)[C@@H](OC)C(=O)[C@H](C)C[C@H](C)/C=C/C=C/C=C/1C,residual activity,[1],121%
CC(=O)O/N=C1\C(=C2\C(=O)Nc3cc(Br)ccc32)Nc2ccccc21,residual activity,[1],87%
COc1cc2ncnc(Nc3ccc(OCc4ccccc4)cc3)c2cc1OC,residual activity,[2],102%
same,residual activity,[3],93%
same,residual activity,[4],104%
same,residual activity,[5],69%
same,residual activity,[6],112% (inactive)
same,residual activity,[7],97%
same,residual activity,[8],93% (inactive)
same,residual activity,[9],55%
same,residual activity,[10],95% (inactive)
same,residual activity,[11],64%
same,residual activity,[12],64%
same,residual activity,[13],39%
same,residual activity,[14],112%
same,residual activity,[1],107%
same,residual activity,[15],86%
same,residual activity,[16],104%
same,residual activity,[17],86%
same,residual activity,[18],96%
same,residual activity,[19],98%
same,residual activity,[20],29%
COC(=O)[C@@]1(O)C[C@H]2O[C@]1(C)n1c3ccccc3c3c4c(c5c6ccccc6n2c5c31)C(=O)NC4,residual activity,[2],7%
same,residual activity,[3],0%
same,residual activity,[4],0%
same,residual activity,[5],1%
same,residual activity,[6],100% (inactive)
same,residual activity,[7],101%
same,residual activity,[8],63% (inactive)
same,residual activity,[9],12%
same,residual activity,[10],70% (inactive)
same,residual activity,[11],8%
same,residual activity,[12],11%
same,residual activity,[13],1%
same,residual activity,[14],16%
same,residual activity,[1],2%
same,residual activity,[15],12%
same,residual activity,[16],2%
same,residual activity,[17],78%
same,residual activity,[18],69%
same,residual activity,[19],76%
same,residual activity,[20],20%
O=c1[nH]c2ccccc2n1C1CCN(Cc2ccc(-c3nc4cc5[nH]cnc5cc4nc3-c3ccccc3)cc2)CC1,residual activity,[2],108%
same,residual activity,[3],106%
same,residual activity,[4],100%
same,residual activity,[5],95%
same,residual activity,[6],109% (inactive)
same,residual activity,[7],93%
same,residual activity,[8],117% (inactive)
same,residual activity,[9],83%
same,residual activity,[10],116% (inactive)
same,residual activity,[11],85%
same,residual activity,[12],99%
same,residual activity,[13],73%
same,residual activity,[14],123%
same,residual activity,[1],98%
same,residual activity,[15],100%
same,residual activity,[16],95%
same,residual activity,[17],94%
same,residual activity,[18],109%
same,residual activity,[19],121%
same,residual activity,[20],87%
COc1ccc2c(c1)/C(=C/c1cnc[nH]1)C(=O)N2,residual activity,[2],81%
same,residual activity,[3],23%
same,residual activity,[4],80%
same,residual activity,[5],23%
same,residual activity,[7],66%
same,residual activity,[11],96%
same,residual activity,[12],96%
same,residual activity,[13],19%
same,residual activity,[17],75%
same,residual activity,[18],74%
COc1cc2ncnc(Nc3ccc(NC(=O)c4ccccc4)cc3)c2cc1OC,residual activity,[1],104%
CCN(CC)CCCCN1c2ccccc2Oc2ccc(Cl)cc21,residual activity,[1],124%
C[S+]([O-])c1ccc(-c2nc(-c3ccc(F)cc3)c(-c3ccncc3)[nH]2)cc1 (stereo unspecified),residual activity,[2],120%
same,residual activity,[3],101%
same,residual activity,[4],104%
same,residual activity,[5],104%
same,residual activity,[6],114% (inactive)
same,residual activity,[7],96%
same,residual activity,[8],117% (inactive)
same,residual activity,[9],101%
same,residual activity,[10],110% (inactive)
same,residual activity,[11],100%
same,residual activity,[13],45%
same,residual activity,[14],124%
same,residual activity,[1],130%
same,residual activity,[15],98%
same,residual activity,[16],100%
same,residual activity,[17],17%
same,residual activity,[18],3%
same,residual activity,[19],119%
same,residual activity,[20],102%
O=C1c2ccccc2-c2nc3nnnn3nc21,residual activity,[2],110%
same,residual activity,[3],103%
same,residual activity,[6],116% (inactive)
same,residual activity,[7],102%
same,residual activity,[10],115% (inactive)
same,residual activity,[11],103%
same,residual activity,[14],111%
same,residual activity,[1],120%
same,residual activity,[16],114%
same,residual activity,[18],101%
O=C1NC(=O)/C(=C/c2ccc3c(c2)OC(F)(F)O3)S1,residual activity,[1],102%
COc1ccc2c(c[n+](C)c3c4cc5c(cc4ccc23)OCO5)c1OC,residual activity,[3],94%
same,residual activity,[5],96%
same,residual activity,[6],110% (inactive)
same,residual activity,[7],91%
same,residual activity,[9],76%
same,residual activity,[11],84%
same,residual activity,[13],84%
same,residual activity,[14],119%
same,residual activity,[1],95%
same,residual activity,[15],94%
same,residual activity,[19],123%
same,residual activity,[20],95%
CO[C@@H]1[C@H](N(C)C(=O)c2ccccc2)C[C@H]2O[C@]1(C)n1c3ccccc3c3c4c(c5c6ccccc6n2c5c31)C(=O)NC4,residual activity,[1],60%
N/C(=N\[N+](=O)[O-])N/N=C\c1ccc(-c2cccc([N+](=O)[O-])c2)o1,residual activity,[4],92%
same,residual activity,[5],88%
same,residual activity,[13],100%
same,residual activity,[14],99%
same,residual activity,[1],100%
same,residual activity,[17],88%
same,residual activity,[18],80%
Oc1ccc(Nc2nc(-c3ccc(Cl)cc3)cs2)cc1,residual activity,[1],130%
CC(C)(C)c1cc(C=C(C#N)C#N)cc(Br)c1O,residual activity,[2],113%
same,residual activity,[3],112%
same,residual activity,[4],110%
same,residual activity,[5],99%
same,residual activity,[6],101% (inactive)
same,residual activity,[7],105%
same,residual activity,[8],114% (inactive)
same,residual activity,[9],114%
same,residual activity,[10],111% (inactive)
same,residual activity,[11],105%
same,residual activity,[17],99%
same,residual activity,[18],70%
same,residual activity,[19],113%
same,residual activity,[20],102%
Oc1ccc(-c2nc(-c3ccc(F)cc3)c(-c3ccncc3)[nH]2)cc1,residual activity,[18],1%
